In PubChem BioAssay (NCATS):
Records with an inconclusive call do not appear. Values without a mark were called inactive. The source made the active and inactive calls. The call rests on the fitted dose curve; in most records, active means well fitted cell-killing curve with a large enough effect; inconclusive means small, poorly fitted or top-dose-only effect; inactive means flat fitted curve, though single readings scatter.

test: Quantitative highthroughput screen to assess conditional lethalithy of P12 Ichikawa cells grown in RPMI1640 with dialyzed fetal bovine serum (RPMI+ds) (AID 1963880); details: ATP luminescence, 48 h; Potency: P12-Ichikawa viability; series mostly up to 45.8 µM; viability: at the top concentration; further: nearly all actives have a fitted effect of over 35% in size
From the text: Assay Provider: Jason Cantor Ph.D.
Department of Biochemistry
University of Wisconsin-Madison, Madison, WI, USA
Chemical screening studies have identified drug sensitivities across hundreds of cancer cell lines but most putative therapeutics fail to translate. Discovery and development of drug candidates in models that more accurately reflect nutrient levels in human blood is a major challenge. Here we performed high-throughput screens in conventional versus Human Plasma-Like Medium (HPLM) to identify compounds that were "missed" when screening using the artificial culture condition. Sets of conditional anticancer compounds spanned phases of clinical development and included non-oncology drugs were assessed. […] We also traced conditional phenotypes for several chemotherapeutics to availability of HPLM-specific metabolites and confirmed others for compounds whose reported targets are encoded by nonessential genes. Our findings establish generalizable strategies for exploiting conditional lethality in HPLM to reveal therapeutic candidates and mechanisms of action in cancer cells.
Described herein are the results of each viability screens against three cell lines: NOMO1 (an acute myeloid leukemia cell line); P12-Ichikawa (a T-cell acute lymphoblastic leukemia); and SEM (a B-cell ALL). Each assay was screened using 3 different cell culture media: homemade human plasma-Like medium with 10% dialyzed fetal bovine serum (HPLM+ds); RPMI1640 with 10% untreated FBS and 5mM glucose (RPMI+s); and RPMI1640 with 10% dialyzed fetal bovine serum and 5 mM glucose (RPMI+ds).
PROTOCOL TABLE (as described by Inglese J, Shamu CE and Guy RK. 2007)
SEQUENCE No. (e.g., 1, 2, 3, etc.); […] (e.g., Cells, Incubation, Reagent, etc.); VALUE and DESCRIPTION.
1; Cells; 5 uL; white, solid bottom 1536-well Greiner assay plate.
2; Compounds; 23 nL; Kalypsis pin tool (Wako USA) equipped with a 1536-well pin head to transfer to the assay plates.
3; Incubation; 48 hours; 37C incubation.
4; Reagent; 3 uL; CellTiter Glo (Promega).
5; Incubation; 5 min, room temperature
6; Detection; Luminescence, Viewlux PerkinElmer.
NOTES (numbers refer to Sequence numbers above)
1. Briefly, 5 ul of cell reagent was dispensed using a Multidrop Combi Dispenser. The NOMO1 and SEM cells were plated at 500 cells/well and the P12-Ichikawa line at 1000 cells/well.
2. After seeding the cells, 23 nL of MIPE 4.1 library compounds (in DMSO) were added to each plate using a Kalypsys 1536 Pintool dispenser. Bortezomib at final concentration of […] and DMSO were added to each plate as positive and negative controls respectively. For each screen, MIPE 4.1 compounds were added over an eleven-point concentration range […] in 3-fold dilutions.
3. Each plate was covered with a stainless steel gasketed lid to prevent evaporation and incubated for 48 hour at 37C, 95% relative humidity, and 5% CO2.
4-5. Three microliter CellTilter-GloTM luminescent substrate mix (Promega) reagent was added to the assay plate and incubated at room temperature for 5 min.
6. The luminescence signal was measured using a ViewLux (PerkinElmer) multiplate reader with a 2 second exposure time per plate. Data for each compound were normalized as percent viability such that measurements for DMSO and the empty well controls in each plate were defined as 100% and 0%, respectively.
Potency means the concentration at half of the fitted maximal effect.

Compound	viability	Potency
CC[C@@H](C(N)=O)N1CCCC1=O	95.5%	–
CCOC(=O)c1c(C(C#N)=CN)c2ccc(Cl)c(Cl)c2n1C	98.7%	–
N[C@@H](Cc1ccc(N(CCCl)CCCl)cc1)C(=O)O	–	5.9 µM (active)
CN(C)[C@@H]1C(=O)C(C(N)=O)=C(O)[C@@]2(O)C(=O)C3=C(O)c4c(O)cccc4[C@@](C)(O)[C@H]3C[C@@H]12	95%	–
Cc1[nH]nc2ccc(-c3cncc(OC[C@@H](N)Cc4c[nH]c5ccccc45)c3)cc12	–	1.05 µM (active)
CNC(=O)c1ccc(N2C(=S)N(c3ccc(C#N)c(C(F)(F)F)c3)C(=O)C23CCC3)cc1F	102%	–
C[C@]12CC[C@@H]3[C@@H](CCC4=CC(=O)CC[C@@H]43)[C@@H]1CC[C@@H]2OC(=O)CCc1ccccc1	90.2%	–
C[C@]12CC[C@@H]3c4ccc(OC(=O)N(CCCl)CCCl)cc4CC[C@H]3[C@@H]1CC[C@@H]2OP(=O)(O)O	79.8%	–
C[C@@H]1[C@@H](C(=O)C[C@H]2O[C@@H]3O[C@]4(C)CC[C@@H]5[C@H](C)CC[C@@H]([C@H]2C)[C@@]35OO4)O[C@@H]2O[C@]3(C)CC[C@H]4[C@H](C)CC[C@@H]1[C@@]24OO3	–	16.6 µM (active)
CC(N[C@H]1C[C@H]1c1ccccc1)c1ccc2c(c1)OCCO2 (stereo not given in full)	95.1%	–
Cn1cc(C2=C(c3cn(C4CCN(Cc5ccccn5)CC4)c4ccccc34)C(=O)NC2=O)c2ccccc21	109%	–
CC(=O)N(C)c1cccc(-c2ccnc3c(C(=O)c4cccs4)cnn23)c1	96.2%	–
C[C@](O)(CS(=O)(=O)c1ccc(F)cc1)C(=O)Nc1ccc(C#N)c(C(F)(F)F)c1	86.7%	–
C[C@]12CCC(=O)C(O)=C1CC[C@@H]1[C@H]3CCC(=O)[C@@]3(C)CC[C@@H]12	96.4%	–
C[C@]12CC[C@H]3[C@@H](CCC4=CC(=O)CC[C@@]43C)[C@H]1CC[C@H]2OC(=O)CCC1CCCC1	94%	–
CC(C)[C@H]1C(=O)N[C@H](CO)Cc2c[nH]c3cccc(c23)N1C	–	0.418 µM (active)
O=c1[nH]c2ccccc2n1C1CCN(Cc2ccc(-c3[nH]c4cc5ncnc5cc4nc3-c3ccccc3)cc2)CC1	91.7%	–
CC(C)(O)C=CC(=O)[C@](C)(O)[C@H]1[C@H](O)C[C@]2(C)[C@@H]3CC=C4[C@@H](C=C(O)C(=O)C4(C)C)[C@]3(C)C(=O)C[C@@]12C	–	0.166 µM (active)
Cc1nc(-c2ccc(-c3ccc(C(=O)N4CCc5cc6c(cc54)C4(CCN(C)CC4)CO6)cc3)c(C)c2)no1	105%	–
CCOP(=O)(OCC)C(C)NC(=O)N(CCCl)N=O (stereo not given)	116%	–

Compound	viability	Potency
C[C@H]1CCCC=CC2C[C@H](O)C[C@@H]2[C@H](O)C=CC(=O)O1 (stereo not given in full)	–	0.0235 µM (active)
CCCC[N+]1(C)[C@H]2CC(OC(=O)[C@H](CO)c3ccccc3)C[C@H]1[C@H]1O[C@H]12 (stereo not given in full)	102%	–
O=C1C=CC[C@@H]2[C@H]3CCCN4CCC[C@@H](CN12)[C@@H]34	95.3%	–
C[C@@H]1[C@H](O)[C@@H](C)C=CC=CCCC=CC=CC=CC=C[C@H](O[C@H]2O[C@@H](C)[C@H](O)[C@@H](N)[C@@H]2O)CC2O[C@](O)(C[C@@H](O)[C@H](O)CC[C@@H](O)C[C@@H](O)C[C@@H](O)CC(=O)O[C@H]1C)C[C@H](O)[C@H]2C(=O)O	105%	–
COc1ccc2c(c1OC)CN1CCc3cc4c(cc3C1C2)OCO4 (stereo not given)	–	1.66 µM (active)
CCOc1ccccc1-n1c(C(C)N2CCN(C(=O)COc3ccc(Cl)cc3)CC2)nc2ccccc2c1=O (stereo not given)	–	1.05 µM (active)
CC1=C(O)C(=O)C=C2C1=CC=C1[C@@]2(C)CC[C@@]2(C)[C@@H]3C[C@](C)(C(=O)O)CC[C@]3(C)CC[C@]12C	–	2.64 µM (active)
Clc1ccccc1C(c1ccccc1)(c1ccccc1)n1cccn1	100%	–
CC[C@@H]1[C@@H](C)O[C@@](O)([C@@H](C)[C@H](O)[C@H](C)[C@H]2OC(=O)C=CC=C[C@@H](C)[C@@H]([C@@H](C)[C@@H](O)[C@H](C)[C@@]3(O)C[C@H](O[C@H]4C[C@H](O)[C@H](O)[C@H](C)O4)[C@H](CC)[C@@H](C)O3)OC(=O)C=CC=C[C@@H]2C)C[C@H]1O[C@H]1C[C@H](O)[C@H](O)[C@H](C)O1	–	3.32 µM (active)
CCC1(c2ccc(N)cc2)CCC(=O)NC1=O (stereo not given)	94.6%	–
N=c1c2c(-c3ccccc3)c(-c3ccccc3)n(Cc3ccccc3)c2ncn1C1CCC(O)CC1 (stereo not given)	–	16.6 µM (active)
CCc1c(C(=O)C(N)=O)c2c(OCC(=O)O)cccc2n1Cc1ccccc1	96.8%	–
O=C(O)C(=O)c1cn(Cc2ccccc2)c2ccc(-c3ccc(OC(F)(F)F)cc3)cc12	98.7%	–
CC[C@H]1C=CC=CC[C@@H](C)[C@H](O)[C@@](C)(O)C(=O)[C@@H](C)[C@H](O)[C@@H](C)C(=O)[C@@H](C)[C@H](O)[C@@H](C)C=CC(=O)O[C@@H]2[C@@H](C)[C@H](CC1)O[C@]1(CC[C@H](C)[C@H](C[C@@H](C)O)O1)[C@H]2C	–	5.26 µM (active)
CC(C)(O)C(=O)Nc1ccc([N+](=O)[O-])c(C(F)(F)F)c1	–	16.6 µM (active)
NC1=NC(=O)N2CC12 (stereo not given)	–	6.62 µM (active)
COc1cc2cc(c1Cl)N(C)C(=O)C[C@H](OC(=O)C(C)C)[C@]1(C)O[C@H]1[C@H](C)[C@@H]1C[C@@](O)(NC(=O)O1)[C@H](OC)C=CC=C(C)C2	2.15%	–
COc1cccc2c1[C@]13CCN(CC4CC4)[C@H](C2)[C@]1(OC)CCC(=O)C3	95.8%	–
CCN1C[C@]2(OC(=O)c3ccccc3NC(C)=O)CC[C@H](OC)[C@@]34[C@H]5CC6[C@@H](OC)C[C@](O)(C(C[C@@H]23)[C@@H]14)[C@@]5(O)[C@@H]6OC	94.8%	–
O=c1[nH]c2ccccc2n1CCCN1CCC(n2c(=O)[nH]c3cc(Cl)ccc32)CC1	98%	–
